# From PubChem
# Hits are enriched below; roughly 4.1% of the tested compounds scored in any of these assays.
# hcDAF-12 act – H. contortus DAF-12 nuclear receptor activators, primary screen, cell-based, luminescence, HEK293, lit1-tk-luc reporter | HEK293 hcDAF-12 lit1-tk-luc reporter; 0% DMSO, 100% Δ7-dafachronic acid | activation, % at 6.8 µM | 370,000 tested, 1.4% active | AID 652067, 2013;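 active means activation above the mean of all tested compounds plus 3 SD, cut at about 5.5% in these data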
# ssDAF12 agonist – S. stercoralis DAF-12 nuclear receptor activators, primary screen, cell-based, luminescence, HEK293, GRIP1 co-expression, lit1-tk-luc; HEK293 ssDAF-12/GRIP1 lit1-tk-luc reporter; % of 3 µM dafachronic acid response; activation, % at 6.8 µM; Nuclear hormone receptor DAF-12 (Strongyloides stercoralis); AID 652126, 2013; 370,000 tested, 1% active;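 active means activation above the mean over all tested compounds plus 3 SD, cut at about 0.9% in these data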
# DAX1 inh-1 – DAX1 (NR0B1) inhibitors on StAR promoter, primary screen, cell-based, luminescence, SF-1 (NR5A1), full-length DAX-1 | AID 652010, 2013 | 370,000 tested, 1.1% active | inhibition, % at 6.8 µM | HEK293T StAR-luciferase reporter, SF-1/DAX-1 repression relief;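 active means inhibition above the mean over all tested compounds plus 3 SD, cut at about 3.6% in these data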;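 further: higher inhibition means more luminescence from relief of DAX-1 repression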
# DAX1 inh-2 – DAX1 (NR0B1) inhibitors, primary screen, cell-based, HEK293, Gal4-DAX1, luciferase luminescence; Nuclear receptor subfamily 0 group B member 1 (Homo sapiens), P51843; HEK293 Gal4-DAX1 luciferase reporter; inhibition, % at 6.75 µM; 340,000 tested, 0.99% active;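 active means inhibition above the mean over all tested compounds plus 3 SD, cut at about 4.2% in these data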;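 further: inhibition shows as a rise in luminescence from relieved DAX1 repression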
# Target sequence (P51843 207-470 limits assumed): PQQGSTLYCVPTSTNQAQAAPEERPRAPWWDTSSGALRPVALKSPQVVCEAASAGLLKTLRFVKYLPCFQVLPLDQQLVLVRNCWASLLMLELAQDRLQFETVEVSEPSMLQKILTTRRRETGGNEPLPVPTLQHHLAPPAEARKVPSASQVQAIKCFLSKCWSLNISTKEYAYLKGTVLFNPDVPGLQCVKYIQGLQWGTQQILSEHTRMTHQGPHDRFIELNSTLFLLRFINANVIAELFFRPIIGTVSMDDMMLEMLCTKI
# hgDAF-12 ag – H. glycines DAF-12 receptor agonists, primary screen, cell-based, luminescence, HEK293, GAL4 fusion, UAS-luciferase. Nuclear hormone receptor DAF-12 (Heterodera glycines), GAL4 fusion. HEK293 GAL4-hgDAF12 UAS-luciferase reporter, agonist luminescence; normalized to butyrate control. AID 687014, 2013. 370,000 tested, 1.8% active. activation, % at 6.8 µM;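 active means activation above a cutoff set at the mean of all screened compounds plus 3 SD, cut at about 10% in these data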
# A number is an active result; n = inactive; x = not tested or not shown.
SMILES,hcDAF-12 act,ssDAF12 agonist,DAX1 inh-1,DAX1 inh-2,hgDAF-12 ag
CCCCOCCCNC(=O)C[C@H]1C[C@@]2(C(=O)OC)C(=C[C@H](C(C)(C)C)O[C@@H]2C)N(Cc2cccc3ccccc23)C1=O,n,n,n,x,n
O=C(NN1C(=O)C2C3C=CC(C4CC34)C2C1=O)c1ccccc1Cl (centres undefined),n,n,n,5.1,n
CC1(C)CCc2c([nH]c3ccccc3c2=O)O1,n,n,n,5.5,n
O=C(NCCc1ccccc1)c1ccc2c(c1)OCCO2,n,n,n,n,n
COc1cccc(CN2CCN(Cc3cc(OC)c(OC)c(OC)c3)CC2)c1OC,n,1.3,n,n,n
CCn1cnc2cc(NCc3cccs3)ccc21,n,n,n,n,n
CCCC(C)C(=O)NC1CCCCN(C)C1=O (centres undefined),n,n,n,x,n
O=c1cccccc1NN=C1CCCCC1,n,n,n,5.8,11
CC(C)(C)NC(=O)C(c1ccccc1F)n1c(=O)c(-c2ccco2)nc2ccccc21 (centres undefined),n,n,4.3,x,n
Cc1ccc(-c2nnn(CC(=O)N(CC(=O)NC3CCCCC3)c3ccccc3F)n2)o1,n,n,n,4.2,n
N#C/C(=C\c1ccccc1O)C(=O)Nc1cccnc1,n,n,n,n,n
CCSc1nnc(NC(=O)C2CCCCC2)s1,n,n,n,4.7,n
O=C(N/N=C\c1cc2c(cc1[N+](=O)[O-])OCO2)c1cccs1,n,n,n,n,n
CC(C)(C)C(=O)O/N=C(\N)COc1cccc(Cl)c1,n,n,n,6.9,n
N#Cc1ccc(C=NN2CCCCCC2)cc1,n,n,3.8,n,n
O=C(CNc1ccc2ccccc2c1)N/N=C/c1ccc(C(=O)O)cc1,n,n,n,n,n
COC(=O)[C@@H](Cc1ccccc1)NC(=O)[C@H]1O[C@@H](n2cnc3c(N)ncnc32)[C@H](O)[C@@H]1O,n,n,n,x,n
Cn1c(CN2CCN(c3cccc(Cl)c3)CC2)nc2ccccc21,5.8,n,n,n,n
O=[N+]([O-])c1ccc2nnn(O)c2c1,n,n,n,n,n
C=CCOc1ccc(/C=C/C(=O)OCC(=O)N2CCN(C(C)=O)CC2)cc1,n,n,n,n,n
O=C(NC(=S)Nc1ccc(Cl)cn1)c1cccs1,n,1.1,n,5.5,n
CCOC(=O)c1ccc(NC(=O)c2ccccc2[N+](=O)[O-])cc1,n,n,n,n,n
CC1CCN(C(=O)CSCC(=O)Nc2nc(-c3cccs3)cs2)CC1,n,n,n,n,n
Cc1nc(NC(=S)NC(=O)COc2ccc(Cl)cc2)ccc1Br,n,n,n,6.0,n
COc1cccc(C(=O)NCC(=O)OCC(=O)NC2CCCCC2)c1,n,1.3,n,n,n
SMILES,hcDAF-12 act,ssDAF12 agonist,DAX1 inh-1,DAX1 inh-2,hgDAF-12 ag
C[C@H](CO)N1C[C@H](C)[C@@H](CN(C)C(=O)Nc2ccccc2)OCc2cn(nn2)CCCC1=O,n,n,n,x,n
O=C1c2ccccc2C(c2nnnn2-c2ccc3c(c2)OCCO3)N1CCCn1ccnc1 (centres undefined),n,n,3.9,x,n
Nc1ncnc2c1ncn2[C@@H]1O[C@H](C(=O)N2CCC[C@@H]2C(=O)OCc2ccccc2)[C@@H](O)[C@H]1O,n,n,n,x,11.6
O=C(NCCN1C(=O)C2C3C=CC(C3)C2C1=O)NCc1ccccc1 (centres undefined),n,n,n,n,n
Fc1cccc(Cc2c(-c3cccc(Br)c3)nc3ccc(Br)cn23)c1,n,n,n,x,n
CC(NC(=O)c1c(O)c2ccccc2n(C)c1=O)c1ccccc1 (centres undefined),6.0,n,n,n,n
CN(CCCNC(=O)c1cccn2c(=O)c3ccccc3nc12)Cc1ccccc1,n,n,n,n,n
Nc1nnc(-c2ccc(F)cc2)s1,n,n,n,n,n
COc1ccc(NC(=S)NCCc2ccc(S(N)(=O)=O)cc2)c(OC)c1,n,n,n,n,n
O=C(N/N=C/c1c(Cl)cccc1Cl)c1n[nH]c2c1CCCC2,n,n,n,n,n
Cc1ccc(C)c(NC2CCCCC2NS(=O)(=O)c2ccccc2)c1 (centres undefined),n,n,4.2,n,n
CCCCn1c(N)c(N(CC(C)C)C(=O)c2cc(Cl)nc3ccccc23)c(=O)[nH]c1=O,n,1.1,n,n,n
COc1cc(NS(=O)(=O)c2ccc(NC(=S)NC(=O)COc3ccccc3OC)cc2)nc(OC)n1,n,n,n,4.7,n
CC(C)N(Cc1ccccc1)C(=O)CN1C(=O)NC2(CCCC2)C1=O,n,n,4.1,n,n
CCOC(=O)c1cnc2c3c(noc13)CCC2,n,n,n,x,n
Fc1cccc(/C=N/Nc2nccnc2Cl)c1,n,n,n,n,13
CC(CCN1CCC(C(O)(c2ccccc2)c2ccccc2)CC1)Oc1ccc(C#N)cc1F (centres undefined),6.0,n,n,x,n
COc1ccccc1NC(=S)NNC(=O)c1nn(C)c(C)c1Br,n,n,n,n,12
Nc1[nH]c(C(=O)c2ccccc2)c(-c2ccc(Cl)cc2)c1C(=O)NCCC1=CCCCC1,n,n,x,x,n
COC(=O)c1ccc(COc2ccc(CNCc3ccc(Cl)cc3)cc2)cc1,n,n,n,n,12
CN(C)c1cccc(/C=C2\CC3(OC(=O)C4CCCC4)CCCN2C3)c1 (centres undefined),n,n,n,x,n
